From PubChem BioAssay
Only some compounds are listed: those with a hit (about 12% of all), similar ones and a draw of the others.
BAZ2B block – inhibitors of human BAZ2B bromodomain; AID 504333; AlphaScreen BAZ2B-H3K14Ac peptide displacement; actives 4.4% (n = 360,000); Potency, µM (highest dose often 114 µM), for the others: top-dose activity change, negative = inhibition, usual class: inhibitors; further: on the % scale 0 is the no-effect control and ±100 the full control effect; nearly all actives have a fitted effect of over 60% in size
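Compounds, titrated to a top concentration of 110 uM, were incubated 30 min at room temperature with preformed BAZ2B/acetyl-K14 H3 peptide complex (50 nM each). Proximity signal was measured by AlphaScreen after 20 min with beads.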
G9a block – G9a (human) methyltransferase inhibition; Potency, µM (top dose mostly 102 µM), for inactives: top-dose activity, negative = inhibition, most hits filed as inhibitors; actives 8.8% (n = 350,000); G9a H3K9 monomethylation, AlphaScreen, 2 h; AID 504332; Q96KQ7; further: on the % scale 0 is the no-effect control and ±100 the full control effect; nearly all actives have a fitted effect of over 75% in size
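Signal arises when biotinylated H3K9 peptide, once monomethylated, bridges streptavidin donor and antibody-captured acceptor beads. Enzyme at 20 nM was preincubated 15 min with test compounds; peptide 500 nM and SAM 20 uM then reacted for 2 h.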
JMJD2A Tudor inh – JMJD2A Tudor domain (human) inhibition | O75164 | AlphaScreen JMJD2A-Tudor / H3K4me3 peptide binding | Potency, µM (highest dose often 114 µM), without a hit: at the highest dose activity change, negative = inhibition, most hits filed as inhibitors | actives 4.4% (n = 390,000) | AID 504339; further: on the % scale 0 is the no-effect control and ±100 the full control effect; nearly all actives have a fitted effect of over 50% in size
Sfp inh – blocks B. subtilis Sfp PPTase activity; Q9F4F7; Biochemical Sfp PPTase activity, qHTS; Potency, µM, inactives show largest response in the series, negative = inhibition, usual class: inhibitors; actives 3.5% (n = 310,000);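 further: the enzyme is Sfp with the accession as filed and its product quenches rhodamine fluorescence; 0% = enzyme reaction without inhibitor and -100% = no enzyme wells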
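Buffer: 50 mM Hepes-Na pH 7.6, 10 mM MgCl2, 0.01% Nonidet P-40, 0.01% BSA. Enzyme 15 nM, pre-exposed to compound 15 min; substrates then added and fluorescence change tracked over 30 min.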
HP1b chromo inh – blocks HP1-beta chromodomain binding to methylated histone tails; P83916; Potency, µM (top dose mostly 114 µM), for inactives: at the highest dose activity change, negative = inhibition, actives largely listed as inhibitors; actives 0.56% (n = 390,000); AID 540317; AlphaScreen HP1-beta / biotin-H3K9me3 peptide binding; further: nearly all actives have a fitted effect of over 70% in size
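AlphaScreen: HP1-beta (50 nM) preformed 30 min with biotin-H3(1-18)K9me3 peptide (50 nM) in PBS pH 7.4, 0.01% Tween-20. Compound added for 30 min at RT, then streptavidin donor/nickel chelate acceptor beads (10 ug/mL) for 30 min.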
L3MBTL1 inh – L3MBTL1 (human) inhibition; AlphaScreen L3MBTL1–H3K9me1 peptide binding; Potency, µM (doses to about 57.1 µM), inactives show at the top dose activity, negative = inhibition, hits mostly inhibitors; actives 0.66% (n = 230,000); AID 485360; further: on the % scale 0 is the no-effect control and ±100 the full control effect; nearly all actives have a fitted effect of over 60% in size
Target sequence (Q9Y468 whole entry, looked up): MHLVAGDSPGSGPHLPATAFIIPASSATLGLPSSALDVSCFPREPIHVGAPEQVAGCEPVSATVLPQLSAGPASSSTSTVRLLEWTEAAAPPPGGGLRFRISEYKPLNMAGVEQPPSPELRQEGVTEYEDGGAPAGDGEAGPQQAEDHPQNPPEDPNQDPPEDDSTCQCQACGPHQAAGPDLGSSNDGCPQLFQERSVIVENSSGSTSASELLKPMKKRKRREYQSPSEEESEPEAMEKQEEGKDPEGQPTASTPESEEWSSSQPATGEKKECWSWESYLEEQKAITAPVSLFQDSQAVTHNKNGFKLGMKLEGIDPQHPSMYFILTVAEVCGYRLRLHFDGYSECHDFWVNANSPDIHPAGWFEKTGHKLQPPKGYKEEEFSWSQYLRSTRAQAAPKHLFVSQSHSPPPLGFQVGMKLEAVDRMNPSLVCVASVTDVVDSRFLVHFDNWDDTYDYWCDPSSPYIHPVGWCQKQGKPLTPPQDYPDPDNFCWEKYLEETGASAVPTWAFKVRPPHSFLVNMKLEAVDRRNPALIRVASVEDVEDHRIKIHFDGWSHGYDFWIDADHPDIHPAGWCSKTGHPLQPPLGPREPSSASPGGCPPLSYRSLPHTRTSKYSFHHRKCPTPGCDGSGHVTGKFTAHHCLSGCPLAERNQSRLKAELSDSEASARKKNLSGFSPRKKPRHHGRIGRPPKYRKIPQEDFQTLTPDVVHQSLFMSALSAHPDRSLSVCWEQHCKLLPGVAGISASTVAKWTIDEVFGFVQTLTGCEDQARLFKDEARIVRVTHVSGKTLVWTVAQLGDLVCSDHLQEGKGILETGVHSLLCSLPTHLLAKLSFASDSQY
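AlphaScreen assay: L3MBTL1 (50 nM final) was preincubated 30 min at room temperature with biotinylated H3(1-15)K9me1 peptide (75 nM final), then 30 min with library compounds; streptavidin donor and nickel chelate acceptor beads (10 ug/mL final) added, 30 min dark.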
* marks the source's active call; other numbers are inactive results; ? = inconclusive; · = no result given; ! = a repeat was not active; [ ] = dose if it differs, or a comment. The call rests on the fitted dose curve; in most records, active means well fitted curve in the direction sought with a large enough effect; inconclusive means small, poorly fitted or top-dose-only effect, or another doubt; inactive means no such curve, though single readings can be large; an effect the other way counts as inactive or inconclusive. Potency means the concentration at half of the fitted maximal effect.

SMILES | BAZ2B block | G9a block | JMJD2A Tudor inh | Sfp inh | HP1b chromo inh | L3MBTL1 inh
Cc1ccc(Nc2nc3ccccc3c(=O)[nH]2)cc1C | 3.8% | -3.5% | -5.6% | 2.1% | 25.0% | ·
COc1ccc(C(=O)CSc2nnc(NC(=O)C3CC(=O)N(c4ccccc4)C3)s2)cc1 (stereo not given) | 8.0% | 44.7µM* | 2.0% | -2.9% | 35.6% | 6.7%
Cn1cc(C(F)(F)F)nc1-c1ccc(OCC(O)CNCCOc2ccc(O)c(C(N)=O)c2)cc1 (stereo not given) | -7.6% | 25.1µM*! | -18.0% | 12.7% | 14.5% | ·
Cc1csc(=O)n1CCC(=O)OCC(=O)NNC(=O)c1ccccc1 | -4.1% | 56.2µM* | 3.4% | · | 15.6% | -5.9%
O=C(O)c1cccnc1-c1ncccc1C(=O)O | -38.9% | 56.2µM* | ? | ? | -0.6% | -1.1%
CCN(CC)S(=O)(=O)c1ccc(C(=O)Nc2ccc(Cc3ccncc3)cc2)cc1 | -37.7% | 1.8% | -16.3% | 25.2% | 22.7% | -10.4%
Cc1cc(NC(=O)c2cc(C)on2)no1 | -4.4% | -45.1% | -11.5% | 5.8% | 29.5% | 3.7%
CC1Cc2nc(SCC(=O)N3CCN(c4ccccc4)CC3)n(CCc3ccccc3)c(=O)c2S1 (stereo not given) | -30.1% | ? | ? | 44.7µM* | 5.9% | -13.9%
CC(C)(O)C#Cc1ccc(CN2CCN(C3CCCC3)C(CCO)C2)cc1 (stereo not given) | ? | · | -17.9% | 9.5% | 34.6% | 1.8%
CN1CCN(c2ncc3ncc(=O)n(C4CC4)c3n2)CC1 | · | 0.5%[0.501 µM] | · | 2.6% | · | ·
Cc1ccc(OCCCCNC2CCCC(C)C2C)c(C)c1 (stereo not given) | 22.4µM* | 12.6µM* | 20µM* | ? | ? | -5.6%
Cc1cccc(CN2CCN(c3ccccn3)CC2)c1 | · | · | 3.16µM* | · | ? | ·
Cc1ccc(C2CC(c3cccs3)=NN2C(=O)c2ccco2)o1 (stereo not given) | ? | 35.5µM* | ? | ? | -5.4% | -13.5%
CC(=O)Oc1ccccc1C(=O)NC(C)CCc1ccccc1 (stereo not given) | 6.3% | · | -10.1% | 1.1% | 27.0% | 8.3%
O=C(/C=N/O)NCCCn1ccnc1 | 79.4µM* | ? | -16.7% | 3.8% | 28.6% | 0.0%
COc1ccc(C(=O)/C=C/C(=O)N(Cc2ccc(F)cc2)C(C(=O)NC2CCCCC2)c2ccncc2)c(O)c1 (stereo not given) | -38.3% | 14.6%[59 µM] | -25.2% | 3.3% | -2.3% | -11.4%
CSC1CCCCC1(O)CSc1nc2c(cc1C#N)CCCC2 (stereo not given) | 3.4% | 2.51µM* | 20µM* | 50.1µM* | ? | -8.7%
Clc1cccc(N/N=C/c2ccc(N3CCOCC3)cc2)c1 | -8.4%[57.1 µM] | 31.6µM* | ? | 8.2% | -3.5% | -14.1%
COc1ccc(-n2cc(-c3ccccc3)c3c(NCCCN4CCOCC4)ncnc32)cc1 | ? | 50.1µM* | ? | -28.2% | ? | ·
COc1cc2c(cc1OC)CN(CCC(=O)c1ccc(Br)cc1)CC2 | -23.5% | 14.1µM* | ? | -7.7% | -13.2% | -4.0%
CSc1nc2sc3c(c2c(=O)n1-c1ccc(C)cc1)CCCC3 | -0.4% | -38.2%[59 µM] | -8.2% | · | 25.7% | ·
CC1(C)CC(N=C2C([N+](=O)[O-])=CC=C3C2=NC2(CCCCC2)N3O)CC(C)(C)N1 | -34.7% | · | -12.5% | -18.6% | -10.2% | -28.5%
Cc1ccc(OCCn2ccnc2)c(C)c1 | -37.4% | 70.8µM* | -24.6% | 8.6% | 32.9% | ·
CC(C)(C)OC(=O)N1CCC(c2c(C(=O)NCCN3CCc4ccccc4C3)cnn2-c2ccc(F)cc2F)CC1 | -16.5%[57.1 µM] | ? | -31.7% | · | 8.0% | ·
CCN(CC)c1nn2c(=O)c(C(=O)NCc3ccc(F)cc3)cnc2s1 | -10.9% | 3.1%[59 µM] | -11.3% | · | 25.5% | ·
SMILES | BAZ2B block | G9a block | JMJD2A Tudor inh | Sfp inh | HP1b chromo inh | L3MBTL1 inh
CCc1noc(C)c1C(=O)NNC(=O)c1cc(OC)c(OC)c(OC)c1 | 2.7% | 6.31µM* | 1.3% | · | 29.2% | 3.8%
CCOC(=O)C1CCCN(C(=O)Cn2c(=O)c3cccn3c3cccnc32)C1 (stereo not given) | -19.9% | 7.4% | -16.0% | 20.7% | 30.1% | ·
Cc1n[nH]c(=O)nc1N/N=C/c1ccc(O)c([N+](=O)[O-])c1 | -2.2% | -11.0% | -16.9% | 56.2µM* | 27.4% | 14.6%
COCCN(CCOC)C(=O)C12CCC(C)(C(=O)C1)C2(C)C (stereo not given) | -5.5% | 50.1µM* | -10.4% | 12.1% | 9.5% | -4.2%
O=C1C=C(c2ccc(CO)cc2)C[C@@H](c2ccc3c(c2)OCO3)C1 | -1.5% | 2.1%[0.501 µM] | -25.4% | · | 15.2% | 1.3%
COc1cc(C(=O)N2CCN(C(=O)c3cccc4ccccc34)CC2)cc(OC)c1OC | -12.0% | 16.7% | -18.0% | 14.4% | -4.0% | ·
COc1ccc(-n2c(=O)c3ccccc3c3ccccc3c2=O)cc1 | -30.0% | 10µM* | 4.8% | 13.3% | 34.7% | -10.2%
CN(C)c1ccc(C(=S)N2CCOCC2)cc1 | · | 3.2%[59 µM] | 0.8% | 1.1% | 23.4% | -1.2%
C=CC[n+]1ccc2ccccc2c1C | 2.5% | -36.8% | ? | 16.9% | 10.3% | -3.4%
Cc1cc(Nc2cc(F)ccc2C)nc(-n2nc(C)cc2C)n1 | -35.9% | 32.4%[59 µM] | ? | · | 16.6%[57 µM] | ·
O=C(OCC(=O)N1CCN(C(=O)c2ccco2)CC1)c1cccc(S(=O)(=O)N2CCc3ccccc32)c1 | · | -50.6% | ? | 3.7% | ? | -20.4%
COc1ccc(NC(=O)c2csnn2)cc1 | -34.7% | ? | -3.3% | · | 41.4% | ·
CC(C)(C)N(Cc1ccccc1)C(=O)c1ccc(Cl)cc1[N+](=O)[O-] | ? | ? | ? | -1.0% | -24.3% | -24.1%
O=C1C2=C(CCCC2)C(=O)N1c1cccc(OCCBr)c1 | -6.1% | 39.8µM* | 6.0%[57.1 µM] | 17.0% | 44.9% | 9.1%
CCc1ccc(NC(=O)c2ccc(CN3CC(=O)N4CCCCC4C3=O)cc2)cc1 (stereo not given) | -2.9% | 3.2%[59 µM] | -21.5% | · | -5.3% | ·
O=C1NC(c2ccccc2Cl)Nc2ccccc21 (stereo not given) | -1.3% | 15.2%[59 µM] | -30.0% | 8.3% | 26.3% | 2.9%
